Bioassay records deposited in PubChem BioAssay by National Center for Advancing Translational Sciences (NCATS).
Hits are enriched below; roughly 3% of the tested compounds scored in any of these assays.
RE007 growth inh – qHTS Assay for Inhibitors of the HIV-1 protein Vpr | S. pombe RE007 Vpr strain, BacTiter-Glo ATP luminescence, 24 h | Potency, µM (doses to about 92.2 µM), without a hit: at the top dose activity change, negative = less growth, most hits filed as inhibitors | AID 651644, 2012 | 0.21% of 360,000 active; active = well fitted falling curve with a large enough effect; inconclusive = small, poorly fitted or top-dose-only effect; inactive = no such curve, though single readings can be large or run the other way; also: nearly all actives have a fitted effect of over 50% in size
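Fission yeast RE007 carrying one integrated HIV-1 vpr copy, seeded at OD 0.01 in PMG+AL medium with 23 nL pinned compound. Grown 24 h at 30 degrees; viability read by BacTiter-Glo luminescence after 5 min.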
Sm TGR block – qHTS Assay for the Inhibitors of Schistosoma Mansoni Peroxiredoxins; Schistosoma mansoni thioredoxin glutathione reductase (TGR), Q962Y6; purified TGR, DTNB reduction, TNB absorbance 405 nm; Potency, µM (top dose mostly 114 µM), for inactives: top-dose activity change, negative = inhibition, most hits filed as inhibitors; 3% of 360,000 active; AID 485364, 2010; also: nearly all actives have a fitted effect of over 60% in size
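Kinetic colorimetric format: TGR-catalysed, NADPH-driven DTNB reduction monitored via TNB absorbance. Enzyme dispensed at 20 nM; compound exposure 15 min at room temperature before reaction start.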
TbPYK inhibitor – qHTS of Trypanosoma Brucei Inhibitors | pyruvate kinase (Trypanosoma brucei), Q57TT1 | TbPYK enzyme, Kinase-Glo Plus ATP luminescence, 45 min | Potency, µM (highest dose often 76.8 µM), without a hit: at the top dose activity, negative = inhibition, actives largely listed as inhibitors | 0.12% of 410,000 active; also: nearly all actives have a fitted effect of over 50% in size
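Quantitative HTS: titrated library compounds versus trypanosomal pyruvate kinase in TEA buffer (pH 7.2) containing KCl, MgCl2, BSA and Tween-20. Reactions were initiated with ADP, 130 uM final. Kinase-Glo Plus luminescence was read after 45 min at RT.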
LmPK inhibitor – qHTS Assay for Inhibitors of Leishmania Mexicana Pyruvate Kinase (LmPK) | Potency, µM (series often up to 57.5 µM), for the others: at the highest dose activity change, negative = inhibition, hits mostly inhibitors | 0.37% of 290,000 active | Q27686 | purified LmPK, Kinase-Glo ATP luminescence, 1 h
Target sequence (Q27686 whole entry, looked up): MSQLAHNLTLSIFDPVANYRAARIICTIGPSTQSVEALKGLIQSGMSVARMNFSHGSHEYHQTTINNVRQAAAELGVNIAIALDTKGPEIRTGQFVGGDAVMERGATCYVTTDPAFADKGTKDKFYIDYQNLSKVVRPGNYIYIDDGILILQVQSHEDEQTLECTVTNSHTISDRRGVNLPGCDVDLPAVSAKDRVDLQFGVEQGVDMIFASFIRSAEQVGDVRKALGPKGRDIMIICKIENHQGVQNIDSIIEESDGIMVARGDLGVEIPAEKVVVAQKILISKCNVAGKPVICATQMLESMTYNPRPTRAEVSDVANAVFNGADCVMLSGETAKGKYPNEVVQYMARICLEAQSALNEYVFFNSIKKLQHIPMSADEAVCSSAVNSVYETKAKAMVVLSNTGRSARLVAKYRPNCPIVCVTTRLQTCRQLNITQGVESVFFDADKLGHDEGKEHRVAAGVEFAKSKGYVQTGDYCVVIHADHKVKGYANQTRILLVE
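Kinase-Glo luminescence read after 1 h RT reaction of 0.1 nM LmPK with 0.5 mM PEP and 0.1 mM ADP. Activity scaled between uninhibited and enzyme-free controls.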
Numbers without * were called inactive; ? = inconclusive; nt = not tested or not shown; [ ] = another dose, or the depositor's remark. Unless noted, calls follow the shape of the dose curve; as a rule, active = well fitted curve in the direction sought with a large enough effect; inconclusive = small, poorly fitted or top-dose-only effect, or another doubt; inactive = no such curve, though single readings can be large; an effect the other way counts as inactive or inconclusive. % is scaled to controls: 0 for no effect and ±100 for the full control effect; potency is read from the fitted curve at half-maximal effect.

SMILES	RE007 growth inh	Sm TGR block	TbPYK inhibitor	LmPK inhibitor
COc1ccc(NC(=O)C2CCCN(C(=O)c3cnn(-c4ccccc4)c3-n3cccc3)C2)cc1 (stereo not given)	nt	9.1%	-3.2%	nt
Cc1cc(C)c2nc(N(Cc3cccnc3)C(=O)CCOc3ccccc3)sc2c1	nt	44.2%	-7.1%[15.4 µM]	nt
COc1ccc(CNC(=O)[C@H](Cc2ccccc2)NC(=O)C2CCNCC2)cc1	9.0%	31.6µM*	-5.2%	-0.3%
O=C(c1ccc(CS(=O)(=O)c2ccccc2)o1)N1CCOCC1	17.8%	39.8µM*	7.6%	10.3%
CC(=O)N1c2ccccc2C2(O)N=C(C)SC12 (stereo not given)	-5.9%	-7.9%	12.6µM*	16.6%
CC(C)(C)S(=O)N1Cc2cn(Cc3ccccc3)c(=O)cc2[C@@H]1CCO (stereo not given in full)	5.5%	nt	4.0%	nt
C/C(=N\Nc1ncc(Cl)cc1Cl)c1ccccn1	22.4µM*	-33.0%	-19.7%	?
O=C(O)CN1C(=O)/C(=C/c2ccc(SCc3ccccc3)o2)SC1=S	5.1%	10µM*	-13.7%	-3.9%
CCOC(=O)C(=CNNc1ccccc1)C(=O)OCC	8.4%	2.24µM*	-0.7%	3.6%
CCOC(=O)C(C(=O)OCC)C(C(=O)OCC)N1CCOCC1 (stereo not given)	-27.0%	0.631µM*	?	-15.8%
Cc1ccc(C(C)C)c(OCCCn2ccnc2C)c1	4.8%	89.1µM*	-1.6%	3.3%
CC1(C)C(c2ccco2)=[N+]([O-])C2(CCCCC2=O)N1O (stereo not given)	4.3%	50.1µM*	4.2%	8.6%
Cn1c(SCC(=O)N/N=C/C=C/c2ccccc2[N+](=O)[O-])nc2ccccc21	-0.3%	-10.8%	1.4%	0.4%
O=C1CC(N2CCC(c3nc4ccccc4s3)CC2)C(=O)N1Cc1ccccc1 (stereo not given)	-2.7%[3.69 µM]	?	nt	1.0%
O=C(O)C(=O)Cc1c[nH]c2ccccc12	8.4%	44.7µM*	-10.5%	8.3%
CCc1ccccc1N1C(=O)N(CC(=O)c2ccc(Cl)cc2)c2ccccc2S1(=O)=O	nt	20.5%	8.0%	nt
Cc1cccc(NC(=O)c2ccc(F)c(S(=O)(=O)NCc3ccco3)c2)c1	1.7%	28.2µM*	-11.8%	-12.0%
CC(=O)NC(Cc1c[nH]c2ccccc12)C(=O)OCC(=O)Nc1ccc2c(c1)OCO2 (stereo not given)	1.8%	10µM*	8.6%	6.4%
Clc1ccccc1C1=CC(c2ccco2)n2ncnc2N1 (stereo not given)	20.7%	12.6µM*	-19.0%	1.3%
CCCN1C(=O)C(Cc2nc3ccccc3c(=O)n2-c2ccc(OC)cc2)c2cc(C)ccc21 (stereo not given)	nt	-1.3%	-1.3%	nt
S=c1[nH]nc(Cc2cccs2)n1-c1ccccc1	4.4%	6.6%	8.91µM*	?
CC1(C(=O)Nc2ccc3c(c2)OCCO3)CN(S(C)(=O)=O)CC(=O)N1CC(F)(F)F (stereo not given)	-0.6%	nt	nt	nt
Cc1nnc(SCC2=C(C(=O)O)N3C(=O)C(NC(=O)c4cc(F)c(F)cc4Cl)C3SC2)s1 (stereo not given)	-3.4%	15.8µM*	7.5%	0.7%
Cc1ccc(-c2nc3cc(N)ccc3o2)cc1	-23.0%	6.3%	-3.4%	?
COc1ccc(NC(=O)Nc2ccccc2C(N)=O)cc1	?	19.0%	-29.5%	14.1µM*
COc1ccc(-c2cc(C(=O)NCCN3CCOCC3)c3ccccc3n2)cc1	9.4%	-9.7%	-2.8%	-4.0%
CCOC(=O)c1cccc(-n2nnc3c(sc4nc(C)c(Br)c(C)c43)c2=O)c1	nt	8.3%	1.9%	nt
CNC(=O)OCc1nc(SSC(C)(C)C)n(C)c1COC(=O)NC	-1.7%	nt	-6.9%	nt
CCN1c2ccccc2-c2nc(SCC(=O)Nc3cc(F)ccc3F)ncc2S1(=O)=O	nt	10.1%	-0.4%	nt
